40 sequences from the supplement of paper PMC6555819 can be followed below.

The subject of the first assay is LXRa homodimer (NR concentration 270 nM). Description: PBM binding z-score (relative to random genomic background probes); higher = stronger binding; sequences stand for … in GC…GCGATTGACAGCGTAGAATGAAGG
A digest of the protocol: (§1)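 Custom Agilent 4×180K protein-binding microarrays carried double-stranded probes. Their 34-nt variable regions held direct-repeat seeds, single-nucleotide variants, half-site ablations and random human genomic background sequences. Arrays were incubated 1 h with ligand-free nuclear receptor dimers in PBS pH 7.4, 2% milk, 0.02% Triton X-100, 1 mM DTT, 0.2 mg/mL BSA and 0.4 mg/ml salmon testes DNA. Antibodies against each partner (one per run) detected binding, and scanned fluorescence was regression-normalized. Binding z-scores use random background probes as reference.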
Sequence TCTTGCAGATCAAAGGTTAAGAAAGCCGAAGCCT came in with a PBM binding z-score of -0.333.
Still for that read-out and setting: the value for CCGAGTGGGTTATGGGGCATTCAGGCAACGGTGA was -0.051; that for ATCTCTAGGTAAAGTTCACTGAAAGATCGATAGA was 3.22.
On the same count and under the same terms, the value for TGAATGAGGTGATAAGATCAGGGAACGTTGCAAA was -0.391.
AGCATGAGGTTATACGTAGATCAGGGAAGAAAGT had a PBM binding z-score of 0.246.
In turn, AGTCGAAGTTCAGGACGAGGTAACGTAAAGCACG yielded a PBM binding z-score of -0.0607.
Consider CCGACTGGGACATAAGGTTACCATAAGCCAGCCC, for which the PBM binding z-score turned out to be 0.14.
For the sequence ATACCAAGGTGGTCGTGAGGTCGTTGATACTAAC, the PBM binding z-score was 0.382.
The same measure, in the same setting: as for AAAATGAGGTTATTAAGATCAGGGAATTGCGGTC, the figure is 0.3.
Same read-out and setting: the value for GCTGCTAGGTCAGTTTGGTCAGCTAACGGGTACG was -0.212.
On the same count and under the same terms, the value for TCATGTAGGTAAAGGTGAAAGTCGAACGATATGA was -0.13; that for CAAACTAGTTCACCGGAAGGTCAAAGTCCGCATG was 4.71; that for CGTCCAAGTTCAGAGAGGTCAGTGAATGCCGAGT was 3.27.
CCTCGGAGGACTACAGGAGGTCAGAGCTGCCAGA showed a PBM binding z-score of 2.29.
Same read-out and setting: the value for TGAATGAGGTTATAAGCTCAGGGAACGTTGCAAA was -0.535.
Turning to CGTCCAAGTTCAGCAGGTCAGTGAAAGCGACGTG, the PBM binding z-score was found to be 1.12.
Still for that read-out and setting: as for AATGCAGGGTCACTAGGCCAGAGTAGGTACGAAT, the figure is 0.0121; as for TAGTCTAGGTCATGGGCCAGTATACCACGCGAAC, 1.27.
Same read-out and setting: the value for CGAACTGGGTCATTGACAGGACAGTGAATAGTAA was 0.288; that for AGAACGACGGCACGCTGAGTTGATAGCAGAGTAG was -0.906; that for TAGCCTACGTCAGATCGGGCCAGTATACGCTATA was -0.851.
Still for that read-out and setting: as for TAAGACAGGTGAAGGTAACTCAGGTACGCAGTCG, the figure is 0.116; as for TGAATCAGGTTATAAGATCAGGGAACGTTGCAAA, -0.396.
Sequence ACTAGCAGGCCAGGTTTGGGTCACTCAAACAAAG showed a PBM binding z-score of -0.504.
Still for that read-out and setting: as for TCTTGTAGATCAAAAGGAGGTTAAGAAAGATCGA, the figure is 0.268.
On the same count and under the same terms, as for TTACCAAGGTGAAAGGACGTTGATGCACGCCTTG, the figure is -0.414.
In turn, ATCGAAAGGTAGTGAGGTGAGTATACAGAAAGGC displayed a PBM binding z-score of 0.0161.
Same read-out and setting: as for ACTAGCAGGCCAAGTTTGGGTCAATCAAACAAAG, the figure is -0.484; as for CGAACTAGGTCATTGACAGGAGAGTGAATAGTAA, 0.0352.
With GCATATAGGTAATACAAGGGGAAAGTCCGATTGT, the PBM binding z-score came to 0.0811.
The same measure, in the same setting: the value for CAAACTAGGTCAAGGTCATAGTCGGTTTGTGCCA was 3.83; that for CAAACTAGCTCAAAGGTCAAAGTCGAGCCAACCA was 4.59.
The sequence TAGCTTAGGTCATTGGGCCAGTATAGTACGCATC had a PBM binding z-score of 1.12.
Still for that read-out and setting: the value for TGAATGAGGTTAAAGATCGGGGAACGTGGCGTCG was -0.0577.
On the same count and under the same terms, the value for CAGCCTAGATCAGGGCCAGTATAGGAGGAACGTT was -0.438; that for ACTATTAGTTGAGACAAGGGCAACCGATAGGTTG was -0.143.
Still for that read-out and setting: the value for GGAACGAGGGCATTCGAGTTGGTAGCATGGCGAT was -0.575.
Turning to ATCTCTAGGTAAAAATTCAGTGAATCCCGAGGAT, the PBM binding z-score was -0.0718.
The same measure, in the same setting: as for CCTACAGGGCCACGAAAGGTCATTGATTCAGTGA, the figure is 4.74; as for CGTCCAAGGTCAATGCTAGGTCAGTGAGAGCATT, 2.93.

The test system of a further assay is LXRb:RXRa (NR concentration 270 nM, RXRa partner concentration 90 nM). The assay is described as above. The essentials: as §1
TCTTGCAGATCAAAGGTTAAGAAAGCCGAAGCCT had a PBM binding z-score of 1.79.
Same read-out and setting: as for CCGAGTGGGTTATGGGGCATTCAGGCAACGGTGA, the figure is 0.764.
ATCTCTAGGTAAAGTTCACTGAAAGATCGATAGA came in with a PBM binding z-score of 2.37.
Same read-out and setting: as for TGAATGAGGTGATAAGATCAGGGAACGTTGCAAA, the figure is -0.155.
The same measure, in the same setting: as for AGCATGAGGTTATACGTAGATCAGGGAAGAAAGT, the figure is 1.47; as for AGTCGAAGTTCAGGACGAGGTAACGTAAAGCACG, 0.485; as for CCGACTGGGACATAAGGTTACCATAAGCCAGCCC, 0.621.
Still for that read-out and setting: as for ATACCAAGGTGGTCGTGAGGTCGTTGATACTAAC, the figure is 1.05; as for AAAATGAGGTTATTAAGATCAGGGAATTGCGGTC, 1.44.
As to GCTGCTAGGTCAGTTTGGTCAGCTAACGGGTACG, the PBM binding z-score came to 0.437.
In turn, TCATGTAGGTAAAGGTGAAAGTCGAACGATATGA registered a PBM binding z-score of 1.23.
CAAACTAGTTCACCGGAAGGTCAAAGTCCGCATG: the PBM binding z-score is 4.6.
The same measure, in the same setting: the value for CGTCCAAGTTCAGAGAGGTCAGTGAATGCCGAGT was 3.1.
The sequence CCTCGGAGGACTACAGGAGGTCAGAGCTGCCAGA displayed a PBM binding z-score of 1.62.
Still for that read-out and setting: the value for TGAATGAGGTTATAAGCTCAGGGAACGTTGCAAA was 1.01.
CGTCCAAGTTCAGCAGGTCAGTGAAAGCGACGTG: the PBM binding z-score turned out to be 1.53.
On the same count and under the same terms, the value for AATGCAGGGTCACTAGGCCAGAGTAGGTACGAAT was 3.54; that for TAGTCTAGGTCATGGGCCAGTATACCACGCGAAC was 2.58.
CGAACTGGGTCATTGACAGGACAGTGAATAGTAA registered a PBM binding z-score of 1.86.
For AGAACGACGGCACGCTGAGTTGATAGCAGAGTAG, the PBM binding z-score was -0.149.
The same measure, in the same setting: as for TAGCCTACGTCAGATCGGGCCAGTATACGCTATA, the figure is -1.01; as for TAAGACAGGTGAAGGTAACTCAGGTACGCAGTCG, 0.904.
TGAATCAGGTTATAAGATCAGGGAACGTTGCAAA: the PBM binding z-score turned out to be 0.0988.
The same measure, in the same setting: as for ACTAGCAGGCCAGGTTTGGGTCACTCAAACAAAG, the figure is 0.269; as for TCTTGTAGATCAAAAGGAGGTTAAGAAAGATCGA, 1.37; as for TTACCAAGGTGAAAGGACGTTGATGCACGCCTTG, 0.198.
On the same count and under the same terms, as for ATCGAAAGGTAGTGAGGTGAGTATACAGAAAGGC, the figure is -0.247.
Same read-out and setting: the value for ACTAGCAGGCCAAGTTTGGGTCAATCAAACAAAG was 0.918; that for CGAACTAGGTCATTGACAGGAGAGTGAATAGTAA was 1.64; that for GCATATAGGTAATACAAGGGGAAAGTCCGATTGT was -0.078.
CAAACTAGGTCAAGGTCATAGTCGGTTTGTGCCA: the PBM binding z-score was 4.11.
On the same count and under the same terms, the value for CAAACTAGCTCAAAGGTCAAAGTCGAGCCAACCA was 5.66.
In turn, TAGCTTAGGTCATTGGGCCAGTATAGTACGCATC yielded a PBM binding z-score of 2.62.
TGAATGAGGTTAAAGATCGGGGAACGTGGCGTCG gave a PBM binding z-score of 1.64.
As to CAGCCTAGATCAGGGCCAGTATAGGAGGAACGTT, the PBM binding z-score is -1.08.
On the same count and under the same terms, as for ACTATTAGTTGAGACAAGGGCAACCGATAGGTTG, the figure is -0.136.
Still for that read-out and setting: as for GGAACGAGGGCATTCGAGTTGGTAGCATGGCGAT, the figure is -0.0954; as for ATCTCTAGGTAAAAATTCAGTGAATCCCGAGGAT, -0.277; as for CCTACAGGGCCACGAAAGGTCATTGATTCAGTGA, 4.54.
On the same count and under the same terms, as for CGTCCAAGGTCAATGCTAGGTCAGTGAGAGCATT, the figure is 4.16.
